Compound activity: PubChem BioAssay, National Center for Advancing Translational Sciences (NCATS)
The sample as a whole holds a higher share of hits than the screen did.
NTMT1 inhibitor – blocks human N-terminal methyltransferase 1 activity; 59,000 tested, 2.5% active; Potency, µM (top dose mostly 114 µM), without a hit: top-dose activity change, negative = inhibition, hits mostly inhibitors; AID 1645870; NTMT1 MTase-Glo SAH luminescence, purified enzyme;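 note: potency is the fitted concentration of half-maximal effect; plate controls were DMSO vehicle for no effect and no enzyme for full effect; nearly all actives have a fitted effect of over 65% in size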
Target sequence (Q9BV86 whole entry, looked up): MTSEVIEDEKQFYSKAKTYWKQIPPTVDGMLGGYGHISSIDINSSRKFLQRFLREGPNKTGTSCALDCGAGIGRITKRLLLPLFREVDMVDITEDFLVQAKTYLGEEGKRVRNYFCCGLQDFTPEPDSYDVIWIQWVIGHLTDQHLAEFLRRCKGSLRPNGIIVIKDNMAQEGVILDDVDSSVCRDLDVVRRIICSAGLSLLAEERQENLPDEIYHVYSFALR
Sfp PPTase inh – inhibitors of Bacillus subtilis Sfp PPTase, optimization followup; shares compounds with NTMT1 inhibitor; purified Sfp PPTase enzyme activity, qHTS; Potency, µM (top dose mostly 114 µM), without a hit: top-dose activity change, negative = inhibition, actives largely listed as inhibitors; 230 tested, 78% active
Bsub HM489 growth – B. subtilis HM489 growth inhibition; shares compounds with NTMT1 inhibitor; B. subtilis HM489 (acpS-) growth, BacTiter-Glo, 5 h; Potency, µM (doses to about 114 µM), for the others: at the highest dose activity change, negative = inhibition, actives largely listed as inhibitors; 220 tested, 50% active
Sfp gel opt – Sfp PPTase inhibition, gel-based detection | shares compounds with NTMT1 inhibitor | purified Sfp PPTase, gel-based product detection | Potency, µM (titrated, usually from 250 µM), for inactives: top-dose activity change, negative = inhibition, actives largely listed as inhibitors | 220 tested, 54% active
Sfp inh gel – Sfp phosphopantetheinyl transferase inhibition, gel detection; shares compounds with NTMT1 inhibitor; purified Sfp PPTase, gel-based product detection; Potency, µM (top dose mostly 250 µM), for the others: at the highest dose activity change, negative = inhibition, usual class: inhibitors; 45 tested, 90% active; AID 602362
Sfp inh SAR2 – inhibitors of Bacillus subtilis Sfp PPTase, SAR round 2 | AID 602370 | Potency, µM (titrated, usually from 57.1 µM), without a hit: top-dose activity change, negative = inhibition, usual class: inhibitors | 230 tested, 87% active | purified Sfp enzyme, PPTase activity, qHTS | shares compounds with NTMT1 inhibitor
hGST ctr – hGST A1-1 enzyme inhibition, Sfp SAR counter-screen; Potency, µM (doses to about 114 µM), for inactives: top-dose activity change, negative = inhibition, most hits filed as inhibitors; hGST A1-1 enzyme activity counter-screen, qHTS; 55 tested, under 10 active; shares compounds with NTMT1 inhibitor
HSD17B4 inh – HSD17B4 (human) inhibition, HPGD counter-screen; shares compounds with NTMT1 inhibitor; purified HSD17B4, estradiol/NAD+, NADH fluorescence; Potency, µM (series often up to 57.1 µM), without a hit: top-dose activity change, negative = inhibition, actives largely listed as inhibitors; 230 tested, 10% active
ALDH1A1 counter – inhibits human ALDH1A1, off-target for HPGD inhibitors; recombinant ALDH1A1, NADH fluorescence, propionaldehyde/NAD+; shares compounds with NTMT1 inhibitor; Potency, µM (doses to about 57.1 µM), inactives show at the highest dose activity change, negative = inhibition, hits mostly inhibitors; 230 tested, 93% active
NNMT inh – counter-screen for NTMT1 inhibitors: human NNMT inhibition; NNMT MTase-Glo luminescence, SAH detection; shares compounds with NTMT1 inhibitor; Potency, µM (titrated, usually from 57.1 µM), for inactives: at the top dose activity, negative = inhibition, actives largely listed as inhibitors; 120 tested, 10% active
* marks the source's active call; other numbers are inactive results; [ ] = dose if it differs, or a comment. Calls come from the whole dose curve; as a rule, active = well fitted curve in the direction sought with a large enough effect; inconclusive = small, poorly fitted or top-dose-only effect, or another doubt; inactive = no such curve, though single readings can be large; an effect the other way counts as inactive or inconclusive.

How did FC(F)(F)c1cccc(N2CCN(C(=S)Nc3nccc4ccccc34)CC2)c1 do in these assays?
NTMT1 inhibitor: inconclusive; Sfp PPTase inh: 1.9µM*; Bsub HM489 growth: 2.6µM*; Sfp gel opt: 7.9µM*; Sfp inh gel: 1.3µM*; Sfp inh SAR2: 1.4µM*; hGST ctr: -10%; HSD17B4 inh: 27µM*; ALDH1A1 counter: 17µM*

How did Cc1cc(C)nc(NC(=S)N2CCN(c3ccc(Cl)c(Cl)c3)CC2)c1 do in these assays?
NTMT1 inhibitor: -9%; Sfp PPTase inh: 2.1µM*; Bsub HM489 growth: 5.9µM*; Sfp gel opt: 12µM*; Sfp inh gel: 3µM*; Sfp inh SAR2: 0.91µM*; hGST ctr: inconclusive; HSD17B4 inh: -29%; ALDH1A1 counter: 8.6µM*

How did COc1cc2ncnc(Nc3ccc(F)c(Cl)c3)c2cc1NC(=O)/C=C/CN1CCCCC1 do in these assays?
NTMT1 inhibitor: 8.9µM*; NNMT inh: inconclusive

How did CN(Cc1ccccc1)C(=O)C1CCN(Cc2cccc3ccccc23)CC1 do in these assays?
NTMT1 inhibitor: -3%

How did FC(F)(F)c1cccc(N2CCN(C(=S)Nc3ccc4ccccc4n3)CC2)c1 do in these assays?
Sfp PPTase inh: 5.9µM*; Bsub HM489 growth: inconclusive; Sfp gel opt: 0.32µM*; Sfp inh SAR2: 10µM*; HSD17B4 inh: -23%; ALDH1A1 counter: 6.8µM*
